# SNCA expr inh: Primary qHTS assay for inhibitors of alpha-synuclein gene (SNCA) expression; HEK-293 SNCA-luciferase knock-in, luminescence, 24 h; Potency, µM (titrated, usually from 57.2 µM), without a hit: top-dose activity change, negative = inhibition, actives largely listed as inhibitors; 140,000 tested, 0.17% active; AID 1671194, 2021;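 note: plate controls were DMSO cells for no effect and cell-free wells for full effect; nearly all actives have a fitted effect of over 45% in size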
# SNCA viab count: GF-AFC viability counterscreen for inhibitors of alpha-synuclein gene (SNCA) expression. Potency, µM (top dose mostly 57.1 µM), inactives show top-dose activity change, negative = cytotoxicity, actives largely listed as cytotoxic. 150,000 tested, 0.12% active. AID 1671193, 2021. HEK-293-SNCA-luc viability, GF-AFC fluorescence, 24 h;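 note: 0% = DMSO-treated cells and -100% = medium-only wells without cells; nearly all actives have a fitted effect of over 30% in size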
#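 Cytotoxicity counterscreen: after 24 h compound treatment of genome-edited SNCA-luciferase HEK-293 cells, live-cell protease substrate GF-AFC read by fluorescence after 30 min; activity scaled between DMSO (0%) and medium-only (-100%), curves Hill-fitted.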
# 3T3 cytotox: Cytotoxic Profiling in NIH 3T3 Cell Line of Diverse Libraries Using Quantitative High-Throughput Screening; NIH 3T3 viability, CellTiter-Glo ATP luminescence, 48-72 h; Potency, µM (highest dose often 96.7 µM), for inactives: at the top dose activity change, negative = cytotoxicity, most hits filed as inhibitors; 94,000 tested, 4.3% active; AID 1345082, 2018; note: nearly all actives have a fitted effect of over 55% in size
#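 Cells were seeded at 400 per well, treated with pin-transferred compound, and kept 48 or 72 hr at 37 °C before CellTiter-Glo addition and luminescence imaging of cellular ATP.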
# HEK293 tox: Cytotoxic Profiling in HEK 293 Cell Line of Diverse Libraries Using Quantitative High-Throughput Screening; AID 1345083, 2018; 94,000 tested, 6.6% active; Potency, µM (series often up to 115 µM), for the others: top-dose activity change, negative = cytotoxicity, hits mostly inhibitors; HEK 293 viability, ATP luminescence (CellTiter-Glo), 48-72 h; note: nearly all actives have a fitted effect of over 60% in size
#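 Viability of HEK 293 cells, plated at 250 cells/well, was judged by cellular ATP after compound treatment for 48 or 72 hr. Luminescence was imaged 10 min after CellTiter-Glo addition at room temperature.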
# Luciferase inh: Firefly luciferase inhibition profiling of diverse chemical library using quantitative high-throughput screening; purified P. pyralis luciferase, luminescence, biochemical; Potency, µM (doses to about 115 µM), usual class: inhibitors; 76,000 tested, 2.5% active; note: nearly all actives have a fitted effect of over 65% in size
# Target sequence (P08659 whole entry, looked up): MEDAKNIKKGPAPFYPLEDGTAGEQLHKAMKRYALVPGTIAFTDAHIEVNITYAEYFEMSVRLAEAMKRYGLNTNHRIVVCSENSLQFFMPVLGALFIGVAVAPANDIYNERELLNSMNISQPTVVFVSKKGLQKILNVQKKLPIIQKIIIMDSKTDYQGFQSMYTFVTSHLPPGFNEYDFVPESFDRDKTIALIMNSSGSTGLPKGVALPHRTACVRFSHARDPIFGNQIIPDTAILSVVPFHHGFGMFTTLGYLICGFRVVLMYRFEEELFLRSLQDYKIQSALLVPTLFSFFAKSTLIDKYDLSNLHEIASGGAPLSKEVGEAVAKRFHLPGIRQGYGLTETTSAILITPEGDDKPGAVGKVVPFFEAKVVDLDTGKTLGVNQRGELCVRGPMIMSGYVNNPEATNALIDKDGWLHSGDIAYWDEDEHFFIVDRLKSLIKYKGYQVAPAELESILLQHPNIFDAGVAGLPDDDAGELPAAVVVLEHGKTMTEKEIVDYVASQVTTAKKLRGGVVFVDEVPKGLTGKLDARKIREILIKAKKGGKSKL
#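 Cell-free enzyme assay, 10nM P. pyralis luciferase, luciferin and ATP each at 10uM. Inhibition profiled over a 6-point titration, read as luminescence.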
# NPR1 antag: Natriuretic polypeptide receptor (hNpr1) antagonism - Primary qHTS; HEK293 hNpr1 GloSensor cGMP, ANP-stimulated luminescence; AID 1347048, 2019; 76,000 tested, 1.6% active; Potency, µM (highest dose often 46.3 µM), for the others: at the top dose activity change, negative = inhibition, most hits filed as inhibitors; Atrial natriuretic peptide receptor 1 (Homo sapiens), P16066; calls by dose curve; note: nearly all actives have a fitted effect of over 60% in size
#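 Compound pre-incubated 30 min at room temperature on GloSensor-loaded HEK293 cells stably carrying hNpr1 and the pGS-40F cGMP biosensor. Stimulation uses hNppA at 0.1 nM final; luminescence is taken at baseline and 20 min post-agonist.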
# Numbers without * were called inactive; i = inactive; ? = inconclusive; . = no result shown; ! = not active in a repeat; [ ] = dose if it differs, or a comment. Only some compounds are listed: those with a hit (about 7.2% of all), similar ones and a draw of the others. Unless noted, calls come from the whole dose curve; as a rule, active = well fitted curve in the direction sought with a large enough effect; inconclusive = small, poorly fitted or top-dose-only effect, or another doubt; inactive = no such curve, though single readings can be large; an effect the other way counts as inactive or inconclusive. Unless noted, % is set by controls: 0 for no effect and ±100 for the full control effect; potency is the fitted concentration of half-maximal effect.
SMILES,SNCA expr inh,SNCA viab count,3T3 cytotox,HEK293 tox,Luciferase inh,NPR1 antag
FC1(c2nc(-c3ccccc3)no2)CCN(C2CCOCC2)CC1,98.0%,-1.4%,?,?,i,-18.0%
COCCNc1ncc(-c2ccc(F)cc2)c2c1OCC2,134.8%[87.6 µM],-4.6%[87.6 µM],?,?,15.8µM*,0.7%[70.6 µM]
Cc1cc(-c2cnc3n[nH]c(-c4ccc5c(c4)OCO5)c3n2)ccn1,47.0%[87.6 µM],2.8%[87.6 µM],?,-17.3%[172 µM],i,-18.6%[70.6 µM]
Clc1ccc(-c2cnc([C@@H]3COCCN3Cc3cnc[nH]3)[nH]2)cc1,-0.6%[87.6 µM],-1.0%[87.6 µM],-17.5%[138 µM],-21.8%[172 µM],i,2.9%[70.6 µM]
COc1cccc(-c2cc(C(=O)NCc3cccc(C(F)(F)F)c3)c3cnn(C)c3n2)c1,.,.,?,25.1µM*,.,.
COc1ccc(C(=O)N2CC(Oc3ccc(-c4nc(-c5ccccc5)no4)cc3)C2)cc1,-1.1%,7.0%,4.9%,5.2%,i,0.9%
COC1CCCN(C(=O)c2cc(COc3c(F)cccc3F)on2)C1 (stereo unspecified),25.6%,6.0%,-0.6%,i,i,12.0%
COCCNC(=O)C1CN(c2ccnc3ccnn23)C1,-9.5%[87.6 µM],12.0%[87.6 µM],-22.0%[138 µM],3.7%[172 µM],.,.
Cc1cccc(NC(=O)N2CCC(CCNC(=O)c3cccs3)CC2)c1,1.6%,-8.3%,-0.7%,2.8%,i,4.4%
Cc1cccc(-c2cnc3n[nH]c(-c4ccccc4)c3n2)c1,?,?,?,70.8µM*,i,-11.9%[70.6 µM]
Cn1nc(-c2cccc(F)c2)c(N2CCCCC2)c1NC(=O)NCc1ccccc1,6.3%,-1.9%,22.4µM*,28.2µM*,.,.
CC(=O)Nc1ccc(NC(=O)c2cc3n(n2)CC(c2ccc(Cl)cc2)OC3)cc1 (stereo unspecified),-35.2%,-6.9%,-25.9%,?,i,-16.8%
O=C1Nc2ccccc2CN(Cc2ccc(C(F)(F)F)cc2)C12CCNCC2,1.4%,-29.8%,22.4µM*,28.2µM*,.,.
CCOC(=O)C1c2c(OC)ccc3c2C(=CC(C)(C)CO3)CN1Cc1ccccc1 (stereo unspecified),.,.,?,44.7µM*,.,.
CNC(=O)N1CCC(C2CCN(C(=O)c3cn[nH]c3)C2)CC1 (stereo unspecified),30.6%,4.2%[12.5 µM],1.5%,-13.0%,i,13.9%
O=C(c1ccc(C(F)(F)F)cc1)N1CCC2(C1)C(=O)N(CCc1ccccc1)c1ccccc12 (stereo unspecified),?,-2.0%,39.8µM*!,31.6µM*,i,?
COC(=O)[C@@H]1Cc2ncn(Cc3ccc(Cl)cc3)c2CN1Cc1ccc(C(=O)O)cc1,7.6%,-13.1%,?,-29.1%,i,-5.8%
CCOC(=O)COC1CCN(C(=O)c2cccc(OC)c2)CC(=O)N(C)c2ccccc21 (stereo unspecified),.,.,-13.7%,?,.,.
COc1cc(-c2ccnc3nc(CCc4ccccc4)nn23)cc(OC)c1OC,7.1%,1.7%,-17.7%,-21.3%,i,-5.7%
CCC(C)NC(=O)C1CCCN1Cc1cccc(-c2ccc(C)c(Cl)c2)c1 (stereo unspecified),.,.,35.5µM*,22.4µM*,.,.
O=C1Nc2ccc(-c3cccc(C(F)(F)F)c3)cc2C(=O)N2CCN(C(=O)C3CCCC3)C[C@@H]12,-24.8%,-9.2%,?,39.8µM*,i,-2.7%
Cc1ccc(NC(=O)c2ccc3c(c2)N(C)C2CCCCN2C3=O)cc1Cl (stereo unspecified),25.6%,9.7%[12.5 µM],-18.3%,?,?,-8.1%
c1csc(CN2Cc3[nH]cnc3C[C@H]2c2nc(-c3ccc4ccccc4c3)no2)c1,?,2.8%[87.6 µM],?,50.1µM*,i,-24.0%[70.6 µM]
COCC(=O)NC[C@@H]1C=C(C)[C@H](CC(=O)O)C[C@H]1C(C)C,-22.6%[87.6 µM],-2.6%[87.6 µM],i,i,i,-2.8%[70.6 µM]
O=C(NCc1cccc(C(F)(F)F)c1)C1CCCN(Cc2cccc(-c3cccs3)c2)C1 (stereo unspecified),.,.,7.94µM*,?,.,.
SMILES,SNCA expr inh,SNCA viab count,3T3 cytotox,HEK293 tox,Luciferase inh,NPR1 antag
COc1cc(OC)c(CNC(=O)c2c(C)noc2-c2cccs2)c(OC)c1,?,3.3%,?,79.4µM*,i,-3.4%
CC1=C[C@@H](CN(C)C)[C@H](C(C)C)C[C@H]1Cc1nc2c(C)cccc2[nH]1,-2.8%[87.6 µM],-19.4%[87.6 µM],89.1µM*,100µM*,i,4.3%[70.6 µM]
COc1cccc(C(CC(=O)NCCc2ccc(OC)c(OC)c2)c2c[nH]c3ccccc23)c1 (stereo unspecified),-17.1%,-6.5%,?,44.7µM*,i,?
O=C(NC1CC1)C1CCN(Cc2ccccc2-c2ccccc2F)CC1,3.7%,-7.3%,-31.2%,-20.1%,.,.
O=C(NCc1ccc(F)cc1)c1cc(-c2ccc(F)cc2)c2nncn2n1,-4.9%,-6.9%,-19.6%,-7.1%,.,.
O=C(c1nc2ncccn2n1)N1CCCn2cc(-c3ccccc3)nc21,62.9%,-3.0%,-5.7%,?,i,4.4%
Cc1nc(C)c(C(=O)N2CC(Oc3ccc(-c4nc(-c5ccccc5)no4)cc3)C2)s1,69.2%,-0.4%,-14.1%,?,12.6µM*,-8.3%
CCOc1ccc(C(=O)NC2CCN(c3cc(-c4ccc(F)cc4)[nH]n3)CC2)cc1OCC,-12.0%,-1.7%,?,39.8µM*,i,2.5%
Cc1noc(-c2cccs2)c1C(=O)N1CCC(Cc2ccccc2)CC1,1.1%,-0.5%,?,?,i,-16.1%
COc1cccc(CCC(=O)NCCn2ccn3nc(-c4cccc(OC)c4)cc3c2=O)c1,23.4%,-8.3%,?,?,8.91µM*,-24.1%
Cc1ccccc1CN1CCc2c(n(Cc3ccccc3)n(-c3ccccc3)c2=O)C1,-6.7%[87.6 µM],-18.6%[87.6 µM],89.1µM*,89.1µM*,i,-21.4%[70.6 µM]
O=C(c1ccccc1F)N1CCCC2(CC(c3cccc(C(F)(F)F)c3)=NO2)C1 (stereo unspecified),-11.7%,1.8%,?,?,i,1.9%

# Source: PubChem BioAssay
